Experimental data taken from the supplement of paper PMC12350171.
Where a name gives a salt, the structure may show the parent alone. Unmarked numbers belong to inactive results.

Columns and labels:
Settings in all cases: 20 µM
[1] = test system: Haemophilus parainfluenzae; experiment: growth AUC normalised to DMSO control (fraction of control); higher = less growth inhibition, active = hit call of the paper
Method in brief: (§1)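 Pathogens were passaged twice under anaerobic conditions, then inoculated into pre-reduced mGAM plates at a starting OD578 of 0.01, with compound at 20 μM and 1% DMSO, and sealed with breathable membranes. For Haemophilus parainfluenzae, the medium was supplemented with hemin and NAD. OD578 was read every hour for 24 h in three biological replicates. Growth-curve AUC was calculated by the trapezoidal rule up to the exponential-to-stationary transition and normalised to DMSO controls on the same plate.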

[2] = test system: Salmonella enterica typhimurium; experiment: as above
Method in brief: as §1

Shigella flexneri = experiment: as above
Method in brief: as §1

Vibrio cholerae = experiment: as above
Method in brief: as §1

[3] = test system: Yersinia pseudotuberculosis; experiment: as above
Method in brief: as §1

P. vulgatus RND KO = experiment: growth AUC normalised to DMSO control (median) (fraction of control); higher = less growth inhibition, active = hit call of the paper
Method in brief: (§2)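 Each strain went through two overnight passages under anaerobic conditions before growth in mGAM in 96-well plates, starting at OD578 0.01, with each compound from the approved-drug library at 20 μM and 1% DMSO. Inside an anaerobic incubator, OD578 was recorded every hour for 24 h. Growth curves were cut off at entry into stationary phase, and the area under the curve was calculated by the trapezoidal rule and normalised to vehicle wells on the same plate. Reported values are medians of three biological replicates.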

P. vulgatus WT = experiment: as above
Method in brief: as §2

[4] = test system: S. enterica typhimurium WT; experiment: as above
Method in brief: as §2

[5] = test system: S. enterica typhimurium tolC KO; experiment: as above
Method in brief: as §2
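Wherever growth AUC normalised to DMSO control (median) is given: active when median AUC fell below 0.1.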

SMILES | growth AUC normalised to DMSO control [1] | growth AUC normalised to DMSO control [2] | growth AUC normalised to DMSO control (Shigella flexneri) | growth AUC normalised to DMSO control (Vibrio cholerae) | growth AUC normalised to DMSO control [3] | growth AUC normalised to DMSO control (P. vulgatus RND KO) | growth AUC normalised to DMSO control (P. vulgatus WT) | growth AUC normalised to DMSO control [4] | growth AUC normalised to DMSO control [5]
CC[C@@H](CO)NC(=O)[C@@H]1C=C2c3cccc4[nH]cc(c34)C[C@H]2N(C)C1 [Methylergometrine maleate] | 0.997 | 0.985 | 0.966 | 1.01 | 0.998 | 0.975 | 0.952 | 0.993 | 1
C[C@@H]1CC[C@H]2[C@@H](C)C(=O)O[C@@H]3O[C@@]4(C)CC[C@@H]1[C@]32OO4 [Artemisinin] | 0.986 | 0.988 | 1.01 | 0.987 | 0.957 | 1.02 | 1.04 | 0.996 | 0.998
CC(C)c1cccc(C(C)C)c1O [Propofol] | 0.988 | 1.01 | 1.01 | 1.01 | 0.985 | 1.05 | 1.05 | 1.01 | 0.993
CCC(=O)O[C@@](Cc1ccccc1)(c1ccccc1)[C@@H](C)CN(C)C [Levopropoxyphene napsylate] | 1 | 0.999 | 1.04 | 1 | 1.02 | 1.03 | 1.05 | 1 | 0.995
CN1C[C@H](C(=O)N[C@]2(C)O[C@@]3(O)[C@@H]4CCCN4C(=O)[C@H](Cc4ccccc4)N3C2=O)C[C@@H]2c3cccc4[nH]cc(c34)C[C@H]21 [Dihydroergotamine tartrate] | 1.04 | 0.978 | 0.994 | 1.02 | 1.01 | 0.989 | 0.996 | 1 | 0.984
C[N+]1(C)CCOC(O)(c2ccc(-c3ccc(C4(O)C[N+](C)(C)CCO4)cc3)cc2)C1 (centres undefined) [Hemicholinium bromide] | 0.977 | 1 | 1.03 | 1.06 | 1.03 | 1 | 1.02 | 1.01 | 1
CC1C=CC=CCCC=CC=CC=CC=CC(OC2OC(C)C(O)C(N)C2O)CC2OC(O)(CC(O)C(O)CCC(O)CC(O)CC(O)CC(=O)OC(C)C(C)C1O)CC(O)C2C(=O)O (centres undefined) [Nystatine] | 0.988 | 0.992 | 0.959 | 0.994 | 0.989 | 0.988 | 0.996 | 0.997 | 1
C[C@H](N)[C@H](O)c1ccc(O)c(O)c1 [Levonordefrin] | 1.04 | 1.01 | 1 | 1 | 1.03 | 1.01 | 1.03 | 0.99 | 1
C=CCN1CC[C@]23c4c5ccc(O)c4O[C@H]2C(=O)CC[C@@]3(O)[C@H]1C5 [Naloxone hydrochloride] | 1.01 | 0.981 | 1.03 | 1 | 1.01 | 1.03 | 0.997 | 1.01 | 1
C=C(C)[C@@H]1[C@H]2OC(=O)[C@@H]1[C@]1(O)C[C@H]3O[C@]34C(=O)O[C@H]2[C@]14C [Picrotoxinin] | 1 | 1 | 0.96 | 1 | 0.997 | 1.03 | 1.03 | 1.02 | 1.02
CC(=O)O[C@H]1C[C@H](O[C@H]2[C@@H](O)C[C@H](O[C@H]3[C@@H](O)C[C@H](O[C@H]4CC[C@@]5(C)[C@H](CC[C@@H]6[C@@H]5C[C@@H](O)[C@]5(C)[C@@H](C7=CC(=O)OC7)CC[C@]65O)C4)O[C@@H]3C)O[C@@H]2C)O[C@H](C)[C@H]1O[C@@H]1O[C@H](CO)[C@@H](O)[C@H](O)[C@H]1O [Lanatoside C] | 1.04 | 1.01 | 1.01 | 1.02 | 0.984 | 1.01 | 1.06 | 1.01 | 0.997
CNC(C)(C)Cc1ccccc1 [Mephentermine hemisulfate] | 1.09 | 1.03 | 1.03 | 1.06 | 0.977 | 1.03 | 1.08 | 1 | 0.994
CCn1cc(C(=O)O)c(=O)c2cc3c(cc21)OCO3 [Oxolinic acid] | 0.0639 (active) | 0.0132 (active) | 0.0542 (active) | 0.0353 (active) | 0.0367 (active) | 0.951 | 0.922 | 0.0291 (active) | 0.0105 (active)
CC(C)[N+](C)(CCC(C(N)=O)(c1ccccc1)c1ccccc1)C(C)C [Isopropamide iodide] | 0.981 | 0.998 | 1 | 1 | 0.991 | 0.995 | 1.02 | 1 | 0.993
CC[N+]1(C)CCCC(OC(=O)C(O)(c2ccccc2)c2ccccc2)C1 (centres undefined) [Pipenzolate bromide] | 0.996 | 0.993 | 0.977 | 0.998 | 1.01 | 1 | 1.02 | 1 | 0.999
CCC1(c2ccc(N)cc2)CCC(=O)NC1=O (centres undefined) [Glutethimide, para-amino] | 1.04 | 1.01 | 1 | 1.04 | 0.988 | 1.02 | 1.04 | 1.02 | 0.993
Fc1ccc(C(OCCN2CCN(CCCc3ccccc3)CC2)c2ccc(F)cc2)cc1 | 0.991 | 1 | 0.998 | 0.944 | 0.995 | 0.994 | 0.966 | 0.999 | 0.914
Oc1cc(Cl)ccc1Oc1ccc(Cl)cc1Cl [Triclosan] | 0.0433 (active) | 0.00977 (active) | 0.0073 (active) | 0.184 (active) | 0.911 | 0.462 | 0.357 | 0.00521 (active) | 0.00694 (active)
C[C@]12CC[C@H](O)C[C@@H]1CC[C@@H]1[C@@H]2CC[C@]2(C)C(=O)CC[C@@H]12 [Epiandrosterone] | 1 | 0.987 | 0.99 | 1.19 | 0.997 | 1 | 1.03 | 1 | 0.951
O=C(CCCN1CCC(n2c(=O)[nH]c3ccccc32)CC1)c1ccc(F)cc1 [Benperidol] | 1.03 | 0.981 | 0.998 | 0.998 | 0.975 | 1.01 | 1.02 | 0.993 | 0.956
O=[N+]([O-])O[C@@H]1CO[C@H]2[C@@H]1OC[C@@H]2O [Isosorbide mononitrate] | 1.05 | 1.01 | 1.03 | 1.02 | 1 | 0.946 | 0.958 | 1 | 0.99
O=c1[nH]c2ccccc2n1C1CCN(CCCC(c2ccc(F)cc2)c2ccc(F)cc2)CC1 [Pimozide] | 0.788 | 0.998 | 1 | 1.07 | 1.02 | 1.14 | 1 | 0.998 | 0.971
S=C(NC1CCCCC1)N1CCC(c2cnc[nH]2)CC1 [Thioperamide maleate] | 0.976 | 0.98 | 0.957 | 0.97 | 0.991 | 1 | 1.01 | 0.997 | 0.996
CC(C)c1c(CN(C)C(C)Cc2ccccc2)n(C)n(-c2ccccc2)c1=O (centres undefined) [Famprofazone] | 0.971 | 0.997 | 1.03 | 0.965 | 1 | 0.992 | 1 | 1.01 | 0.871
Clc1ccc(C(OCCN2CCCCC2)c2ccccc2)cc1 (centres undefined) [Cloperastine hydrochloride] | 0.833 | 0.992 | 1.03 | 0.954 | 1.03 | 1.01 | 1 | 1 | 0.938
CC(=O)O[C@H]1CC[C@@]2(C)C(=CC[C@@H]3[C@@H]2CC[C@]2(C)C(=O)CC[C@@H]32)C1 [Dehydroisoandosterone 3-acetate] | 0.989 | 0.995 | 0.966 | 0.988 | 1 | 0.976 | 0.952 | 0.991 | 0.903
